According to PubChem BioAssay (Tox21):
“And” between values parts separate entries of the source, which are not always exact repeats. Equal values may be shown once. A number with no mark means an inactive call. Records with an inconclusive call do not appear. Where a call stands in place of a potency, no number is given. The source made the active and inactive calls. Unless noted, calls come from the whole dose curve; as a rule, active = well fitted curve in the direction sought with a large enough effect in the repeat runs; inconclusive = weak or mixed curves; inactive = no such curve, though single readings can be large; an effect the other way counts as inactive or inconclusive.

Legend:
[1] = Human pregnane X receptor (PXR) small molecule agonists, qHTS cell viability counter screen (AID 1346977); note: nearly all actives have a fitted effect of over 50% in size; note: potency is the fitted concentration of half-maximal effect
How it was run: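 Fluorescence read-out (CellTiter-Fluor) of viability in PXR-Luc HepG2 cells, multiplexed with the luciferase agonist read. Compounds in DMSO added after 5hr plating; 24hr total exposure at 37C, 5% CO2.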

[2] = Caspase-3/7 induction in HepG2 cells by small molecules, qHTS assay (AID 1346978); note: nearly all actives have a fitted effect of over 15% in size
How it was run: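 Wild-type HepG2 cells (2,000/well) were settled 5 h at 37 C, 5% CO2, then exposed to compounds in DMSO for 17 h. Caspase-3/7 activity was read by luminescence 30 min after adding Caspase-Glo 3/7 reagent at room temperature.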

[3] = Caspase-3/7 induction in CHO-K1 cells by small molecules, qHTS cell viability counter screen (AID 1346979); note: nearly all actives have a fitted effect of over 35% in size; note: potency is the fitted concentration of half-maximal effect
How it was run: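 CHO-K1 wt, 1,500 cells/well; 5hr pre-incubation 37C/5% CO2; compound pin transfer (DMSO); 16hr exposure; CellTiter-Fluor added, 1hr, fluorescence read.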

[4] = Caspase-3/7 induction in HepG2 cells by small molecules, qHTS cell viability counter screen (AID 1346981); note: nearly all actives have a fitted effect of over 30% in size; note: potency is the fitted concentration of half-maximal effect; for activity change, negative = cytotoxicity: series mostly up to about 92 µM
How it was run: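 The parent HepG2 line is plated at 2,000 cells per well and rested 5 hr before compound pinning from DMSO stocks. Following a 16-hr treatment at 37 C, a fluorogenic live-cell substrate (CellTiter-Fluor) reports viability after 1 hr.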

[5] = biological target: Nuclear receptor subfamily 1 group I member 2 (Homo sapiens) (UniProt O75469); test: Human pregnane X receptor (PXR) small molecule agonists, qHTS assay (AID 1346982); note: nearly all actives have a fitted effect of over 35% in size; note: potency is the fitted concentration of half-maximal effect
How it was run: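 After plating in 5% charcoal-stripped FBS and a 5 hr rest, PXR-Luc HepG2 cells received compounds in DMSO. Following 24 hr at 37 C, ONE-Glo was added and light output read.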

[6] = biological target: Acetylcholinesterase (Homo sapiens) (UniProt P22303); test: Acetylcholinesterase (AChE) small molecule antagonists: colormetric cell-based qHTS assay (AID 1347395; calls by dose curve; note: nearly all actives have a fitted effect of over 30% in size)
How it was run: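 SH-SY5Y cells; cpd 30 min 37 C; + DTNB/acetylthiocholine, 90 min 37 C; colorimetric thiocholine read; qHTS.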

[7] = biological target: Acetylcholinesterase (Homo sapiens) (UniProt P22303); test: Acetylcholinesterase (AChE) small molecule antagonists: enzyme-based qHTS assay (AID 1347397; calls by dose curve; note: nearly all actives have a fitted effect of over 55% in size); details: Potency: AChE enzyme activity inhibition; outcome: AChE enzyme activity inhibition
How it was run: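 Tox21 library chemicals are tested in qHTS format against recombinant human AChE. The enzyme, dispensed at 50 mU/mL, sits with compound for 30 min at room temperature. A DTNB–acetylthiocholine cocktail follows, and colour is read after 10 min.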

[8] = biological target: Acetylcholinesterase (Homo sapiens) (UniProt P22303); test: Acetylcholinesterase (AChE) small molecule antagonists: enzyme-based qHTS assay with human liver microsomes (AID 1347399; calls by dose curve; note: nearly all actives have a fitted effect of over 60% in size); details: Potency: qHTS inhibition; outcome: qHTS inhibition
How it was run: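 Recombinant human AChE (50 mU/mL in the enzyme mix) and human liver microsomes (0.25 mg/mL final) were preincubated with compound and NADPH (0.25 mg/mL final) for 30 min at 37 C. Acetylthiocholine/DTNB was then added; thiocholine was read colorimetrically after 10 min at room temperature.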

[9] = biological target: Cytochrome P450 2C19 (Homo sapiens) (UniProt P33261); test: Cytochrome P450 Family 2 Subfamily C Member 19 (CYP2C19) small molecule antagonists: luciferase reporter qHTS assay (AID 1671197); note: nearly all actives have a fitted effect of over 65% in size; note: potency is the fitted concentration of half-maximal effect; for activity change, negative = inhibition: series mostly up to about 120 µM
How it was run: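 Relative luminescence units recorded 20 min after the detection reagent stopped a 1 h, 37C CYP2C19 reaction on proluciferin substrate, which was started by NADPH regeneration following 10 min room-temperature compound preincubation; ketoconazole positive control.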

[10] = biological target: Cytochrome P450 1A2 (Homo sapiens) (UniProt P05177); test: Cytochrome P450 Family 1 Subfamily A Member 2 (CYP1A2) small molecule antagonists: luciferase reporter qHTS assay (AID 1671199); note: nearly all actives have a fitted effect of over 50% in size; note: potency is the fitted concentration of half-maximal effect; for activity change, negative = inhibition: series mostly up to about 120 µM
How it was run: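 Quantitative high-throughput format using the P450-Glo CYP1A2 system. Reaction initiated by NADPH regeneration solution, 1 h at room temperature, then stopped with detection reagent; luminescence measured 20 min later.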

[11] = biological target: Voltage-gated inwardly rectifying potassium channel KCNH2 (Homo sapiens) (UniProt Q12809); test: Human Ether-a-go-go-Related Gene (hERG) channel small molecule antagonists: fluorescence cell-based qHTS assay (AID 1671200); note: nearly all actives have a fitted effect of over 50% in size; note: potency is the fitted concentration of half-maximal effect;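 for activity change, negative = inhibition: hERG-expressing U2OS cells given a thallium stimulus after FluxOR II dye loading; series mostly up to about 77 µM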
How it was run: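 Read-out: thallium influx as a surrogate for potassium, tracked as fluorescence (480 nm ex/540 nm em) every second for 2 min after Stimulus Buffer addition in dye-loaded hERG-U2OS cells.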

[12] = biological target: Cytochrome P450 3A4 (Homo sapiens) (UniProt P08684); test: Cytochrome P450 Family 3 Subfamily A Member 4 (CYP3A4) small molecule antagonists: luciferase reporter qHTS assay (AID 1671201); note: nearly all actives have a fitted effect of over 50% in size; note: potency is the fitted concentration of half-maximal effect; for activity change, negative = inhibition: series mostly up to about 120 µM
How it was run: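 Luminescent readout (RLU) proportional to CYP3A4 activity, from luciferin generated off a proluciferin substrate. Enzyme–substrate mix plus compound 10 min at room temp, NADPH regeneration 1 h, detection reagent 20 min.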

[13] = biological target: Acetylcholinesterase (Homo sapiens) (UniProt P22303); test: Acetylcholinesterase (AChE) small molecule antagonists: fluorescence cell-based qHTS assay (AID 1347398; calls by dose curve; note: nearly all actives have a fitted effect of over 50% in size); details: Potency: AChE activity; outcome: AChE activity
How it was run: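 Cellular AChE inhibition: SH-SY5Y cells treated with test chemical for 30 min at 37 C, then acetylthiocholine hydrolysis followed over 40 min at room temperature via thiocholine-reactive Thiolite Green fluorescence (490/520 nm).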

[14] = biological target: Cytochrome P450 2D6 (Homo sapiens) (UniProt P10635); test: Cytochrome P450 Family 2 Subfamily D Member 6 (CYP2D6) small molecule antagonists: luciferase reporter qHTS assay (AID 1671196); note: nearly all actives have a fitted effect of over 50% in size; note: potency is the fitted concentration of half-maximal effect; for activity change, negative = inhibition: series mostly up to about 120 µM
How it was run: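 Quantitative HTS of Tox21 chemicals against CYP2D6 using a luminescent proluciferin substrate. After NADPH addition, 1 h room-temperature reaction; luminescence recorded 20 min post detection reagent.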

[15] = biological target: Cytochrome P450 2C9 (Homo sapiens) (UniProt P11712); test: Cytochrome P450 Family 2 Subfamily C Member 9 (CYP2C9) small molecule antagonists: luciferase reporter qHTS assay (AID 1671198); note: nearly all actives have a fitted effect of over 50% in size; note: potency is the fitted concentration of half-maximal effect; for activity change, negative = inhibition: series mostly up to about 120 µM
How it was run: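 CYP2C9 activity was measured with a P450-Glo proluciferin substrate. Enzyme–substrate mix was held with compound for 10 min at room temperature, then NADPH regeneration solution was added for 1 h at 37C. Luciferin product was read as luminescence.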

[16] = Caspase-3/7 induction in CHO-K1 cells by small molecules, qHTS assay (AID 1346980); note: nearly all actives have a fitted effect of over 15% in size
How it was run: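 Wild-type cells were seeded at 1,500 per well and settled 5 hr at 37 C, 5% CO2, then exposed to DMSO-dissolved compounds for 17 hr. Caspase-Glo 3/7 reagent was added, and luminescence was read after 30min at room temperature.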

Cytochrome P450 2C9 (Homo sapiens), sequence (P11712 whole entry, looked up): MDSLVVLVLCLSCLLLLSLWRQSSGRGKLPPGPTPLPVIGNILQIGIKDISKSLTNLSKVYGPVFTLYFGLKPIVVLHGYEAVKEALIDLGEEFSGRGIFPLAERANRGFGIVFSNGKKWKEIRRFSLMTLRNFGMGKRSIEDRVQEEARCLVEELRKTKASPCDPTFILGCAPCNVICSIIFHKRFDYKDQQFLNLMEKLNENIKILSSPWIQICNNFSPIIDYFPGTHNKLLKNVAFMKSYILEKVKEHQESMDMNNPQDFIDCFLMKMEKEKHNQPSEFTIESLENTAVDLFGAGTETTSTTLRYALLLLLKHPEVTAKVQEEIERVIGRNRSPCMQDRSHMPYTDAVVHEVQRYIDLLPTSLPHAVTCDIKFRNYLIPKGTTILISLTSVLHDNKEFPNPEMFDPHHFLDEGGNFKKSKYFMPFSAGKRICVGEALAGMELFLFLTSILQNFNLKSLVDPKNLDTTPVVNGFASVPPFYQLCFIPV
Cytochrome P450 3A4 (Homo sapiens), sequence (P08684 whole entry, looked up): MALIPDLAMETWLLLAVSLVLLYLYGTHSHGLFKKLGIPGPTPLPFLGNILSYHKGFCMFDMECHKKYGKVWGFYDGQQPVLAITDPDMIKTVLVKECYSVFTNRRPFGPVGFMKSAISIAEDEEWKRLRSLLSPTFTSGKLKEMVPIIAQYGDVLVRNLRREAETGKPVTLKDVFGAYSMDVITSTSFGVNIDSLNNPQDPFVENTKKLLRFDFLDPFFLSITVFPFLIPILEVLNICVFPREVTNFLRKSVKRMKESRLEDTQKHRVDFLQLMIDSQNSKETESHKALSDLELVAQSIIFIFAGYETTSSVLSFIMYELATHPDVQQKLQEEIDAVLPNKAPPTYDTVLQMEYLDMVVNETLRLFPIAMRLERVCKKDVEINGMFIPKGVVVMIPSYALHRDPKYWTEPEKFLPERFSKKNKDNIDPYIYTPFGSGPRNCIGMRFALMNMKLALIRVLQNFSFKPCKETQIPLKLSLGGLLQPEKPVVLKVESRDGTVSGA
Cytochrome P450 2D6 (Homo sapiens), sequence (P10635 whole entry, looked up): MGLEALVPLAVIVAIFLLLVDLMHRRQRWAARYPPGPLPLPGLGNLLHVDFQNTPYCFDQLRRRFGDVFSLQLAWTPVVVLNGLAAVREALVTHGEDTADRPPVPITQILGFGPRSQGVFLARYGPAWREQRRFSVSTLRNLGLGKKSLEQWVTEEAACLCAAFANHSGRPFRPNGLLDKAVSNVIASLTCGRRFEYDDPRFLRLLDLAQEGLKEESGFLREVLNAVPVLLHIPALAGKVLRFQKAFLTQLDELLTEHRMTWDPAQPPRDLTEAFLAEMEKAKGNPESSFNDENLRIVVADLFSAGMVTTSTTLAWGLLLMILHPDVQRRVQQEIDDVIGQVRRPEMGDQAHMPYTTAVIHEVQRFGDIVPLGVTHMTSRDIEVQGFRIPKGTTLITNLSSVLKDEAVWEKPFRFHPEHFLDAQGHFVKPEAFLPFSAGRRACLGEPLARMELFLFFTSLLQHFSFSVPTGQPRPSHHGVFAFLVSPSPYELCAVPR
Cytochrome P450 1A2 (Homo sapiens), sequence (P05177 whole entry, looked up): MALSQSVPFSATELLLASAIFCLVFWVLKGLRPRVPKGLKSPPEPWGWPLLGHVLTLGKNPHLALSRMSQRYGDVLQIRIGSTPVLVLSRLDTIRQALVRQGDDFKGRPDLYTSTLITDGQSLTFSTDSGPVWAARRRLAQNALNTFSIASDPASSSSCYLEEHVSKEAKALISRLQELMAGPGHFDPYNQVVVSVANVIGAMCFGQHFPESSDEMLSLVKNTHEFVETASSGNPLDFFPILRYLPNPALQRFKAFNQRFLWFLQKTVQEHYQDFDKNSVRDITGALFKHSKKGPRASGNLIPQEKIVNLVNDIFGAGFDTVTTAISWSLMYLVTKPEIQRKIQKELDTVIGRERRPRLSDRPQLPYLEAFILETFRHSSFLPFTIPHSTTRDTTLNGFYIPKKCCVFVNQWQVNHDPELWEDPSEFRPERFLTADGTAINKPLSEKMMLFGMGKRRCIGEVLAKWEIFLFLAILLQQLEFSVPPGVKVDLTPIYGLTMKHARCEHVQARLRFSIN
Nuclear receptor subfamily 1 group I member 2 (Homo sapiens), sequence (O75469 whole entry, looked up): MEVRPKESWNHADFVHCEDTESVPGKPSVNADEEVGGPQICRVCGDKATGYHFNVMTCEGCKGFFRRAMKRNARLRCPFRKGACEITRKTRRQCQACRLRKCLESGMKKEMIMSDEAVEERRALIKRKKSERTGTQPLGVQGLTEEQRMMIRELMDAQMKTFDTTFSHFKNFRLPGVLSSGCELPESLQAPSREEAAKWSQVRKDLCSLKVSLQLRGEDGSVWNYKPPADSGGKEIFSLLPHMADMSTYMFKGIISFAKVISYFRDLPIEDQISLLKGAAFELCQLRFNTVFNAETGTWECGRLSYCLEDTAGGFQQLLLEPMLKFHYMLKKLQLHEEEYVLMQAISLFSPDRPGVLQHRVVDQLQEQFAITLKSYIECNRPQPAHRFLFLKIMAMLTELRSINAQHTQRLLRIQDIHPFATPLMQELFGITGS
Acetylcholinesterase (Homo sapiens), sequence (P22303 whole entry, looked up): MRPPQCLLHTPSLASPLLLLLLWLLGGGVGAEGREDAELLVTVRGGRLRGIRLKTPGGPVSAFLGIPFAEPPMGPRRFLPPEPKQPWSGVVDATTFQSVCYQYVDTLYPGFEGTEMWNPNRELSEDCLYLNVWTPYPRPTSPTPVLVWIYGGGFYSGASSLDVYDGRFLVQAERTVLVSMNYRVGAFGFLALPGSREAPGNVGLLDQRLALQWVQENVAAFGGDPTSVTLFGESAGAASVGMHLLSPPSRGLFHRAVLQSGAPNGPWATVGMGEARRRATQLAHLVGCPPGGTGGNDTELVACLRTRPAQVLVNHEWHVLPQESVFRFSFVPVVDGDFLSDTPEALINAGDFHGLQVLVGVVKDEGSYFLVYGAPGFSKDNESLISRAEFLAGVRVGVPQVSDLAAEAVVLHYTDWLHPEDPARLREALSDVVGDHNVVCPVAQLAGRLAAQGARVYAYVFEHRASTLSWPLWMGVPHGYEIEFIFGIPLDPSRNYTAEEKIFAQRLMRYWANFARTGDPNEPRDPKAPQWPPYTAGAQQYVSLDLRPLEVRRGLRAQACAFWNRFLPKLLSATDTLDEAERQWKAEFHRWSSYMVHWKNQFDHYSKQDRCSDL
Cytochrome P450 2C19 (Homo sapiens), sequence (P33261 whole entry, looked up): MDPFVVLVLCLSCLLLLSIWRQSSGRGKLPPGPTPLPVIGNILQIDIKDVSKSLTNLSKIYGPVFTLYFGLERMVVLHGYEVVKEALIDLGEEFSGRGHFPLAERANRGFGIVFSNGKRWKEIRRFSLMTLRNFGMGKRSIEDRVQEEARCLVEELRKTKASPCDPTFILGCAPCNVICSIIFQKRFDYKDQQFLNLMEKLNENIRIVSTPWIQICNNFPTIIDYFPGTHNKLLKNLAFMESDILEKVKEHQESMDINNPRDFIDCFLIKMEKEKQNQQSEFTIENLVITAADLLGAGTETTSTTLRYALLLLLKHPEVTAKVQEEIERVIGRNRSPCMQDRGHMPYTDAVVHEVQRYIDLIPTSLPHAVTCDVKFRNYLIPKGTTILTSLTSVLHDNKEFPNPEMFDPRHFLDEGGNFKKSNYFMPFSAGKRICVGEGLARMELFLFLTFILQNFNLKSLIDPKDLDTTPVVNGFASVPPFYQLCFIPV
Voltage-gated inwardly rectifying potassium channel KCNH2 (Homo sapiens), sequence (Q12809 whole entry, looked up): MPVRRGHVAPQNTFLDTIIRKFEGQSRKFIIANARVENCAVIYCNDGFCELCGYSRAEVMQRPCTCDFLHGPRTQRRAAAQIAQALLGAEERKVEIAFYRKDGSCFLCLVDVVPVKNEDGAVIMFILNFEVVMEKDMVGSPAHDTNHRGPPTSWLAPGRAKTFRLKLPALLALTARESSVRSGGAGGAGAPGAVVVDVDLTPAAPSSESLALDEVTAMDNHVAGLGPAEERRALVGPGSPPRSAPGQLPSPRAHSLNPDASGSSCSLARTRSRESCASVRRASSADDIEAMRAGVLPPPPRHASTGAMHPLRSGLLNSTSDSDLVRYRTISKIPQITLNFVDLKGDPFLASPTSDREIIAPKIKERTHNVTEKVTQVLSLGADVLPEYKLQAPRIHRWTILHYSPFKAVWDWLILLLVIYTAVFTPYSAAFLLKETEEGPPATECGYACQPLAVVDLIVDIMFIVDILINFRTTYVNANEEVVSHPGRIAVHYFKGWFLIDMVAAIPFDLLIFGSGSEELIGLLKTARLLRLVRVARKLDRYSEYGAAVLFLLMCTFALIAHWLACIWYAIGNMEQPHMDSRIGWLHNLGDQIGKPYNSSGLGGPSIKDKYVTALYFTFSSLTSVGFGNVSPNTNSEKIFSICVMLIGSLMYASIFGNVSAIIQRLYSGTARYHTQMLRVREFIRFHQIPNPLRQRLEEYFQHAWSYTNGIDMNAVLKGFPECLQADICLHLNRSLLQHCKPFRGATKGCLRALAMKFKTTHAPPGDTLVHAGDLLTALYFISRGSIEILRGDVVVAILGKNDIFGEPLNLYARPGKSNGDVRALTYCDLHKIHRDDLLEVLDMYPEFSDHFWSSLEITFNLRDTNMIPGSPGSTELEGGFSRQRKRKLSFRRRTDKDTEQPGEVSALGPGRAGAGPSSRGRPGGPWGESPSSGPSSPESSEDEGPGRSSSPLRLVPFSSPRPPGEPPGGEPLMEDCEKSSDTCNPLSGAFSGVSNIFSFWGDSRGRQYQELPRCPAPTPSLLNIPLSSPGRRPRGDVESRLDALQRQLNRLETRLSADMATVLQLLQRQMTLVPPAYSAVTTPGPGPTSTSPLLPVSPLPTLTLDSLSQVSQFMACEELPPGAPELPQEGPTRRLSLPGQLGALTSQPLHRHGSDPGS

## O=C(O)c1cc(Cl)ccc1Cl
[1]
  Potency: inactive
[2]
  Potency: inactive
[3]
  Potency: inactive
[4]
  Potency: inactive
[5]
  Potency: inactive
[6]
  Potency: inactive
[7]
  Potency: inactive
[8]
  Potency: inactive
[9]
  Potency: 79.3 µM (active)
[10]
  Potency: 39.7 µM (active)
[11]
  Potency: inactive
[12]
  Potency: inactive

## OCCCl
[1]
  Potency: inactive
[2]
  Potency: inactive
[3]
  Potency: inactive
[4]
  Potency: inactive
[5]
  Potency: inactive
[6]
  Potency: inactive
[7]
  Potency: inactive
[13]
  Potency: inactive
[8]
  Potency: inactive
[14]
  Potency: inactive
[9]
  Potency: inactive
[15]
  Potency: inactive
[10]
  Potency: inactive
[11]
  Potency: inactive

## O=C=NC1CCCCC1
[1]
  Potency: inactive
[2]
  Potency: inactive
[3]
  Potency: inactive
[4]
  Potency: inactive
[5]
  Potency: 9.71 µM (active)
[6]
  Potency: inactive
[7]
  Potency: inactive
[13]
  Potency: inactive
[8]
  Potency: inactive
[14]
  Potency: inactive
[9]
  Potency: inactive
[15]
  Potency: inactive
[10]
  Potency: inactive
[11]
  Potency: inactive
[12]
  Potency: inactive

## CCCN(CCOc1c(Cl)cc(Cl)cc1Cl)C(=O)n1ccnc1
[1]
  Potency: 50.1 µM (active)
[2]
  Potency: inactive
[3]
  Potency: 62.4 µM (active)
[4]
  Potency: 62.4 µM (active)
[5]
  Potency: 7.86 µM (active) and 3.44 µM (active)
[6]
  Potency: inactive
[7]
  Potency: inactive
[14]
  Potency: 363 nM (active) and 1 µM (active)
[9]
  Potency: 22.9 nM (active) and 50.2 nM (active)
[15]
  Potency: 457 nM (active) and 796 nM (active)
[10]
  Potency: 129 nM (active) and 224 nM (active)
[11]
  Potency: 12.6 µM (active) and 19.5 µM (active)
[12]
  Potency: 32.4 nM (active) and 100 nM (active)

## CCCCCCCCCCCCN=C(N)N
[1]
  activity change, negative = cytotoxicity: 1.51% [at 3.27 µM]
[2]
  caspase activation: -1.34% [at 3.27 µM]
[3]
  activity change, negative = cytotoxicity: -4.73% [at 3.27 µM]
[4]
  activity change, negative = cytotoxicity: -9.99% [at 3.27 µM]
[5]
  activation: 13.3% [at 3.27 µM]
[6]
  activity, negative = inhibition: -5.91% [at 4.07 µM]
[7]
  activity change, negative = inhibition: -1.29% [at 4.07 µM]
[13]
  activity change, negative = inhibition: -10.7% [at 3.98 µM]
[15]
  activity change, negative = inhibition: -14.6% [at 4.07 µM]
[10]
  Potency: 2.2 µM (active)
[11]
  activity change, negative = inhibition: -4.13% [at 2.72 µM]
[12]
  activity change, negative = inhibition: 2.59% [at 4.07 µM]

## c1ccc2c(c1)-c1cccc3cccc-2c13
[1]
  Potency: inactive
[2]
  Potency: inactive
[3]
  Potency: inactive
[4]
  Potency: inactive

## C=C(C)C(=O)OCCCCOC(=O)C(=C)C
[1]
  Potency: inactive
[2]
  Potency: inactive
[3]
  Potency: inactive
[4]
  Potency: inactive
[5]
  Potency: inactive
[6]
  Potency: inactive
[7]
  Potency: inactive
[13]
  Potency: inactive
[8]
  Potency: inactive
[14]
  Potency: inactive
[9]
  Potency: 7.96 µM (active)
[15]
  Potency: 39.9 µM (active)
[10]
  Potency: 25.2 µM (active)
[11]
  Potency: inactive

## CCc1ccccc1N
[1]
  Potency: inactive
[2]
  Potency: inactive
[3]
  Potency: inactive
[16]
  Potency: inactive
[4]
  Potency: inactive
[6]
  Potency: inactive
[7]
  Potency: inactive
[13]
  Potency: inactive
[9]
  Potency: 89.4 µM (active)

## O=C([O-])c1ccccn1.O=C([O-])c1ccccn1.O=C([O-])c1ccccn1.[Cr+3]
[1]
  Potency: inactive
[2]
  Potency: inactive
[3]
  Potency: inactive
[4]
  Potency: inactive
[5]
  Potency: inactive
[6]
  Potency: inactive
[7]
  Potency: inactive
[13]
  Potency: inactive
[8]
  Potency: inactive
[14]
  Potency: 79.9 µM (active)
[10]
  Potency: 79.9 µM (active)
